# Results reported in article PMC4552634, “A New Set of Chemical Starting Points with Plasmodium falciparum Transmission-Blocking Potential for Antimalarial Drug Discovery” (PLoS ONE, 2015).
# Among all 13,000 compounds or so, about 3,200 (25%) showed an effect of 50% or more. The list shows a part of the results.
# Tested on: P. falciparum stage V gametocytes
# Design: BacTiter-Glo ATP luminescence viability of purified stage V gametocytes in 384-well plates, per cent inhibition versus DMSO
# Settings: 48 h, 5 µM; inhibitor
row,SMILES,% Inhibition [%]
1,O=C(C=Cc1ccc(Cl)c(Cl)c1)NCCCCCN1CCCC(CCCNC(=O)/C=C/c2ccccc2)C1 (centres unmarked) [TCMDC-139577],89.65
2,Cc1ccc(-c2nnc(Nc3ccc(OCC(N)=O)cc3)c3ccccc23)cc1S(=O)(=O)NCC1CCCO1 (centres unmarked) [TCMDC-125617],-6.517
3,Nc1nc2c(c(=O)[nH]1)-c1cccc(Br)c1CC2 [TCMDC-137755],-6.306
4,COc1ccc(-c2ncnc(C(F)(F)F)c2-c2ccc(Cl)cc2)c(O)c1 [TCMDC-123728],11.32
5,Cc1ccccc1C1CCN(C2CCC(NC(=O)c3ccc4c(c3)-c3nocc3C(C)O4)CC2)CC1 (stereo not drawn) [TCMDC-134101],-36.23
6,Clc1ccc(Cn2nc(Br)nc2Br)c(Cl)c1 [TCMDC-125047],-61.09
7,Cc1cc(=O)c(-c2ccc(Oc3ccc(OC(F)(F)F)cc3)cc2)c(C)[nH]1 [TCMDC-137390],34.7
8,N=C(N)Nc1nc(-c2ccc(NC(=O)Nc3cccc(-c4csc(NC(=N)N)n4)c3)cc2)cs1 [TCMDC-139559],111.8
9,O=C(Nc1ccc(Cl)cc1)N[C@H]1CCN(Cc2ccc(OCCCN3CCCCC3)cc2)C1 [TCMDC-141787],90.53
10,CN1CCC(C(=O)Nc2cccc(-c3ccc(-c4nc5ccccc5[nH]4)cc3)c2)CC1 [TCMDC-132186],-0.3438
11,N#Cc1ccc2c(c1)CCN(CCC1CCC(NC(=O)Nc3ccnc4ccccc34)CC1)C2 (stereo not drawn) [TCMDC-139289],-21.63
12,CCCCCc1cc(O)c2c3c(c(=O)oc2c1)CN(C)CC3 [TCMDC-124170],9.829
13,CN(C)CCCNc1nccc(N(C)c2ccc(NC(=O)Nc3cc(C(F)(F)F)ccc3F)cc2)n1 [TCMDC-141633],100.7
14,COc1cc(F)c2ncc(Cl)c(C(O)CN3CCC(NC(=O)c4ccc5c(n4)NC(=O)CO5)CC3)c2c1 (stereo not drawn) [TCMDC-135912],-16.65
15,COc1ccc2c(-c3ccccc3)noc2c1 [TCMDC-123782],15.72
16,c1ccc2c(c1)CN(Cc1ccsc1)CC1(CCN(Cc3c[nH]c4cnccc34)CC1)O2 [TCMDC-133374],-8.367
17,CCCc1ccc(NC(=O)c2ccc(CN3CCCN(Cc4ccc(OC)cc4)CC3)cc2)cc1 [TCMDC-136422],91.61
18,COc1ccc2nccc([C@@H](O)CN3CCC(NCc4nc5ccccc5[nH]4)CC3)c2c1 [TCMDC-140550],32.31
19,CCN(CCS(C)(=O)=O)Cc1ccc(-c2ccc3ncnc(Nc4ccc(OCc5cccc(F)c5)c(Cl)c4)c3c2)o1 [TCMDC-138533],-31.95
20,Cc1cc(NN=Cc2ccc(F)cc2)c2cccc(C)c2n1 [TCMDC-142082],83.37
21,O=C(Nc1cccc(C(F)(F)F)c1)c1ccc(S(=O)(=O)NCC2CCCN(CC3CCCCC3)C2)cc1 (centres unmarked) [TCMDC-132777],92.44
22,Fc1ccc2nc(-c3ccc(-c4ccc(CN5CCN(CCN6CCOCC6)CC5)cc4)cc3)[nH]c2c1 [TCMDC-133926],-0.4105
23,O=C(N[C@H]1CCN(Cc2ccc(OC3CCN(Cc4ccccc4)CC3)c(Cl)c2)C1)c1ccc(Cl)c(Cl)c1 [TCMDC-140277],30.17
